# Screening results: PubChem BioAssay, several laboratories
# An excerpt weighted towards active compounds, which were near 2.3% of everything screened.
# B2AR ag: human beta-2 adrenergic receptor agonism by FAP | Am2.2-beta2AR cells, FAP receptor internalization, flow cytometry | response, % (test concentration not listed) | 340,000 compounds, 0.43% hits | AID 504454;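 active means response above a set limit, near 3 SD of response in nonfluorescent compounds, cut at about 42% in these data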
# Target sequence (P07550 whole entry, looked up): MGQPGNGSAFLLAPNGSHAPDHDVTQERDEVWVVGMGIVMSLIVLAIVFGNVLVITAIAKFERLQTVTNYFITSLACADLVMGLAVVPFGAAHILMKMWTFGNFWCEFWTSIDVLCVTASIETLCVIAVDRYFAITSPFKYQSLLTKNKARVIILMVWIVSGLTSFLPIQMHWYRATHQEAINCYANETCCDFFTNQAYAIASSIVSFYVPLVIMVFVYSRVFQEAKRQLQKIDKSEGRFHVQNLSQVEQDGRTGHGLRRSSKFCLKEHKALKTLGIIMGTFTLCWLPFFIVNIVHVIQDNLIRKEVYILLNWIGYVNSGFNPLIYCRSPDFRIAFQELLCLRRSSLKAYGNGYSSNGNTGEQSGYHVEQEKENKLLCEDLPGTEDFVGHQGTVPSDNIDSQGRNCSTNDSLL
# ABHD5 PLIN5 PPI: blocks binding of human ABHD5 to perilipin-5. Q00G26+Q8WTS1. Split G. princeps luciferase complementation, luminescence, 4 h. inhibition, % at 4 µM. 360,000 compounds, 0.78% hits;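 active means inhibition above the mean inhibition across every tested compound plus 3 SD, cut at about 22% in these data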;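 further: 0% = DMSO only wells and the 100% control is not disclosed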
# NTR1 ag: activates human neurotensin receptor 1. P30989. NTR1-U2OS beta-arrestin-GFP spot imaging, agonist mode. activation, % at 20 µM. 330,000 compounds, 0.17% hits;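 active means activation at or above 40% of the spot to cytoplasm intensity ratio, with at least 20 cells analyzed; inconclusive means wells under 20 cells, flagged as cytotoxic or low count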;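 further: 0% = DMSO without peptide and 100% = 100 nM NTR1 peptide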
# Granule exo inh: blocks lytic granule exocytosis. 360,000 compounds, 0.66% hits. inhibition, % at 10 µM. AID 651702. TALL-104 LAMP-1 surface exposure, flow cytometry; cells stimulated with thapsigargin and PMA;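 active means inhibition above about 55%, limit read from the data; inconclusive means no clear call, values can overlap the other calls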
# m5-HT2A agonist: mouse HTR2A agonism via beta-arrestin recruitment; P35363; CHO-K1 mHTR2A beta-arrestin complementation, luminescence; percent of 30 µM serotonin response; activation, % at 7.6 µM; 360,000 compounds, 0.66% hits; AID 624169;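 active means activation above a run cutoff, the mean activation of all tested compounds plus 3 SD, cut at about 14% in these data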;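 further: 0% = plate median of compound wells and 100% = 30 µM serotonin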
# Exocytosis CP01: blocks lytic granule exocytosis. shares compounds with Granule exo inh. TALL-104 cells, LAMP-1 externalization, flow cytometry; stimulated with PMA plus thapsigargin. inhibition, % at 10 µM. 1,500 compounds, 11% hits; in the data active means inhibition above about 60%;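 further: 0% = stimulated vehicle wells and 100% = unstimulated wells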
# * = called active by the depositor; ? = inconclusive; nt = no result shown.
SMILES,B2AR ag,ABHD5 PLIN5 PPI,NTR1 ag,Granule exo inh,m5-HT2A agonist,Exocytosis CP01
CC(CCc1ccccc1)NC(=O)N1CCOCC1 (configuration not stated),2,0,3,1,-3,nt
Cc1cc(C)cc(C(=O)NCC(=O)OCC(=O)N2CCCC2)c1,nt,-1,nt,-4,2,nt
CCOc1ccc2nc(NC(=O)C3CCCN(S(=O)(=O)c4c(C)noc4C)C3)sc2c1 (configuration not stated),9,4,2,9,1,nt
COc1ccc(Cn2nnnc2C(C(C)C)N(Cc2ccco2)Cc2cccs2)cc1 (configuration not stated),2,-6,4,57*,-7,-14
Cc1cc(C)c2cc(N)c(Cl)nc2n1,nt,9,nt,-2,-1,nt
COc1ccc(OC)c(C2C(C(C)=O)=C(C)Nc3ncnn32)c1 (configuration not stated),-1,-4,-1,-2,-2,nt
CN1CCN(CCCNC(=O)c2ccc(/C=C3\Sc4ccccc4N(Cc4ccc(F)cc4)C3=O)cc2)CC1,99*,13,nt,64*,-12,77*
NC(=O)C1(NC(=O)[C@@H]2CC3(CC(c4cccc(NC(=O)[C@@H]5CCC(=O)N5)c4)=NO3)CN2C(=O)Cc2ccc(Cl)cc2)CC1 (some centres not stated),0,-1,5,-2,-1,nt
Cc1ccc(C(=O)CCC(=O)N2CCC(C(N)=O)CC2)s1,1,1,0,2,6,nt
Cc1ccc(OCC(=O)NCCCNC(=O)c2ccco2)cc1,0,-8,0,0,6,nt
COc1ccc(/C=C/C(=O)N2CCCc3ccccc32)c(OC)c1,-1,-1,4,72*,2,-11
COc1ccc(OC)c(-c2csc(NC(=O)Cc3ccc(OC)c(OC)c3)n2)c1,12,2,2,64*,-3,-4
CCOc1cc(S(=O)(=O)N2CCN(CC)CC2)ccc1Cl,-20,-2,-1,-2,1,nt
COc1ccc(C(=O)/C=C/c2ccc(OC)cc2OC)c(O)c1,3,2,8,2,-1,nt
C=Cn1cc(CNC[C@H]2O[C@@H](n3ccc(N)nc3=O)[C@H](O)[C@@H]2O)c(C)n1,nt,6,nt,2,8,nt
CCOC(=O)c1nnc(-c2ccccc2)nc1Sc1ccccc1Cl,10,1,20,102*,-4,76*
COc1c2ccoc2c(OC[C@@H](O)C(C)(C)O)c2oc(=O)ccc12,-8,7,1,63*,2,-5
Cc1cc(NCCCN2CCOCC2)n2c(nc3ccccc32)c1C#N,-4,1,-3,-1,0,nt
CCOc1ccccc1N(C(=O)c1snc(C(N)=O)c1N)C(CC)C(=O)NC1CCCC1 (configuration not stated),-5,9,2,60*,-4,-5
O=C(CSc1nc(-c2ccccc2)cc(C(F)(F)F)n1)N1CCOCC1,-12,-7,-2,2,2,nt
N=c1c2c(-c3ccccc3)c(-c3ccccc3)n(Cc3ccco3)c2ncn1Cc1ccco1,35,17,42*,91*,-8,16
CCOc1ccccc1N(C(C)=O)S(=O)(=O)c1ccc(Cl)cc1,12,1,0,1,1,nt
COc1ccccc1NS(=O)(=O)c1cc(NC(=O)/C=C/c2cccs2)ccc1N1CCOCC1,8,5,2,1,3,nt
FC(F)(F)c1cc(CCN2C(=S)NC[C@@H]2CC2CCCCC2)cc(C(F)(F)F)c1,2,-16,6,86*,-4,-10
COc1cccc2c(Nc3ccccc3C)cc(C)nc12,10,-2,1,14,-2,nt
SMILES,B2AR ag,ABHD5 PLIN5 PPI,NTR1 ag,Granule exo inh,m5-HT2A agonist,Exocytosis CP01
O=[N+]([O-])c1ccc(N2CCN(CC3CCCCC3)CC2)cc1,8,1,1,63*,-13,-4
Cc1cc(N2CCN(c3ccccc3)CC2)nc2ccccc12,-8,-7,4,89*,1,-4
c1ccc(-[n+]2nc(Nc3cccc4ccccc34)sc2-c2c3ccccc3cc3ccccc23)cc1,1,11,2,-4,-8,nt
OCCCNc1ncnc2oc(-c3ccccc3)c(-c3ccccc3)c12,20,8,17,66*,-3,-6
CCn1c2ccccc2c2cc(NC(=O)c3ccc(=O)oc3)ccc21,15,11,3,78*,-5,-4
CCOC(=O)c1cc(-c2cccc([N+](=O)[O-])c2)on1,10,4,-1,66*,-1,-9
COc1ccc(C(=O)COc2ncnc3cc(Cl)ccc23)cc1,-5,1,0,-2,2,nt
NC1=NC[C@H](Cc2ccc(O)cc2)N1CC1CCCCC1,-5,5,-6,65*,-11,-11
COc1ccc(OC)c(NC(=O)c2nnn(CC(=O)Nc3ccc4c(c3)OCO4)c2N)c1,15,-4,0,4,10,nt
O=C(Nc1ccc(-c2nc3ccccc3[nH]2)cc1)c1ccccc1NS(=O)(=O)c1ccc(F)cc1,14,-2,10,68*,4,5
CCCCn1c(SCC(=O)c2ccc(O)cc2O)nc2cc(S(N)(=O)=O)ccc21,-2,11,0,14,-2,nt
Cn1c(CSc2nc3ccccc3n2C)nc2ccccc21,-6,3,-1,0,-2,nt
COc1ccc(-c2ccc(CCC(=O)O)n2-c2ccccc2OC)cc1,-4,3,2,67*,-2,-4
CCOc1ccc(NC(=O)Cn2c(=O)n(CCCC(=O)NC3CCN(Cc4ccccc4)CC3)c(=O)c3ccccc32)cc1,3,4,3,61*,-1,-10
COc1cc2c(cc1OC)C(c1ccc(-c3ccc(Cl)c(Cl)c3)o1)=NCC2,-3,1,7,94*,-9,91*
Cc1cc2nc(C(C)(C)C)c(Cc3ccsc3)n2c(C)c1Br,nt,-9,nt,0,-1,nt
COc1ccc(C(CCNCc2ccc(OC(C)C)cc2)C(C)C)cc1 (configuration not stated),19,-1,24,78*,-4,7
CC1CCCCC1NC(=O)c1c(O)nc2ccccn2c1=O (configuration not stated),11,-8,0,8,-1,nt
COc1ccc(OCCOC(=O)c2nc3nccc(C)n3n2)cc1,-2,-4,0,58*,-2,-4
Cc1cccc([N+](=O)[O-])c1NC(=O)COC(=O)c1nc2nccc(C)n2n1,5,3,0,-8,12,nt
O=c1c2ccccc2sn1-c1ccccc1,-20,111*,-2,99*,5,105*
O=C(Cc1cccs1)Nc1nc(-c2ccc(F)cc2F)cs1,-2,-11,6,64*,-2,-7
COc1cc(C(C)=O)ccc1OCCCN1CCC(Cc2ccccc2)CC1,-9,7,0,64*,-6,-10
Cc1ccc(S(=O)(=O)Nc2c(O)ccc3ccccc23)cc1,-3,-13,0,82*,4,-11
